# Source: PubChem BioAssay (Tox21)
# Records with an inconclusive call do not appear. Unmarked numbers belong to inactive results. Calls come from the whole dose curve; as a rule, active = well fitted activation curve with a large enough effect in the repeat runs; inconclusive = weak or mixed curves; inactive = flat fitted curve, though single readings scatter.
# Assay: A CellTox Green Cytotoxicity Assay to monitor cytotoxicity in HEK293 cells - 32 hour (AID 1224881); note: nearly all actives have a fitted effect of over 40% in size
# Conditions: CellTox Green fluorescence; series mostly up to 76.8 µM; cytotoxicity increase: at the top concentration
# Outline: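 HEK293 cells, 600/well, were preincubated 5 hours and then exposed to compounds at 37 C for up to 40 hours. A cell-impermeant cyanine dye staining dead-cell DNA was read by fluorescence at 0, 8, 16, 24, 32 and 40 h time points.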
# % is set by controls: 0 for no effect and ±100 for the full control effect.
row,Compound,cytotoxicity increase
1,CN1CCC(=C2c3ccccc3Sc3ccccc32)CC1,13.3% [at 35.3 µM]
2,C=C1[C@H]2CC[C@@H]3[C@H]2C(C)(C)CCC[C@]13C,-2.07%
3,CN1C[C@H]2c3ccccc3Oc3ccc(Cl)cc3[C@@H]2C1,22.8% [at 35.3 µM]
4,O=CC1CC=CCC1 (stereo not given),0.631%
5,CC(CSC(=O)c1ccccc1)C(=O)N1C[C@@H](Sc2ccccc2)C[C@H]1C(=O)O (stereo not given in full),1.09% [at 15.8 µM]
6,C=CCOc1ccccc1OCC(O)CNC(C)C (stereo not given),-1.85% [at 35.3 µM]
7,C#CCN(C)CCCOc1ccc(Cl)cc1Cl,8.21% [at 35.3 µM]
8,CCCCCCCCCCCc1ccccc1,-0.607%
9,C[C@@H]1C[C@H]2O[C@@]3(O[C@@H]2C(C)(C)O)[C@H](O)[C@@]2(C)[C@@H]4CC[C@H]5C(C)(C)[C@@H](O[C@@H]6OC[C@@H](O)[C@H](O)[C@H]6O)CC[C@@]56C[C@@]46CC[C@]2(C)[C@@H]13,15.8% [at 35.3 µM]
10,COCCCN1CCC(NC(=O)c2cc(Cl)c(N)c3c2OCC3)CC1,-18.2% [at 35.3 µM]
11,CC(=O)[O][Al][O]C(C)=O,-0.0707%
12,c1ccc(CNCCNCc2ccccc2)cc1,2.31% [at 35.3 µM]
13,CC1CCC(=O)C1=O (stereo not given),-6.92%
14,O=S(c1cc(Cl)cc(Cl)c1O)c1cc(Cl)cc(Cl)c1O,4.21% [at 35.3 µM]
15,O=C(O)C1(C(=O)Nc2ccc(Cl)cc2Cl)CC1,-9.96%
16,CCC(CC)Nc1ccc(C)c(C)c1,-2.43%
17,Nc1ccc([N+](=O)[O-])c(C(F)(F)F)c1,-9.49% [at 35.3 µM]
18,CCOC(=O)C(=O)CCc1ccccc1,2.21% [at 35.3 µM]

row,Compound,cytotoxicity increase
1,CC(C)(C)Cl,5.25%
2,O=C(O)C1(C(=O)O)CCC1.[NH2-].[NH2-].[Pt+2],-26.2% [at 35.3 µM]
3,CCCCCCCCO[C@@H]1O[C@H](CO)[C@@H](O)[C@H](O)[C@H]1O,7.78%
4,Nc1ccccc1S(=O)(=O)c1ccccc1,-3.68%
5,CCCCC(CC)COC(=O)CCCCCCCCC(=O)OCC(CC)CCCC (stereo not given),-19.6%
6,Nc1ccc(S(=O)(=O)Nc2ccccc2)cc1,0.315% [at 35.3 µM]
7,Cc1oc(-c2ccccc2)nc1CCOc1cccc2c1ccn2CCC(=O)O,4.71%
8,O=C(NCCO[N+](=O)[O-])c1cccnc1,-0.599% [at 35.3 µM]
9,CCCC(=O)Nc1ccc(O)c(C(C)=O)c1,-1.19% [at 35.3 µM]
10,CCOc1ccc(N=Nc2ccc(/C=C/c3ccc(N=Nc4ccc(OCC)cc4)cc3S(=O)(=O)O)c(S(=O)(=O)O)c2)cc1,-39.8%
11,O=[N+]([O-])c1cccc(S(=O)(=O)O)c1,18.5%
12,COc1ccc(C)cc1[N+](=O)[O-],-9.67%
13,CC(C)OC(=O)C(C)N(C(=O)c1ccccc1)c1ccc(F)c(Cl)c1 (stereo not given),20%
14,O=C(O)c1ccco1,-0.777%
15,CN(C)CCN(Cc1ccsc1)c1ccccn1,-3.94% [at 35.3 µM]
16,CCO[Si](CCCCl)(OCC)OCC,20%
17,O=C(O)C(S)C(S)C(=O)O (stereo not given),-2.95% [at 35.3 µM]
